Experimental data taken from PubChem BioAssay AID743320 (Broad Institute, 2014).
Measured potencies and affinities stand elsewhere. Calls of active or inactive are those of the source.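 How the source made its calls: active means signal drop whose fitted half-maximal potency is at most twice the top valid dose tested; inconclusive means flat curve inhibiting 30 to 70 percent, or a poor fit; inactive means the rest.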

Target: Endoplasmic reticulum aminopeptidase 2 (Homo sapiens) (UniProt Q6P179)
Experiment: inhibition of ERAP2 arginine-AMC cleavage – biochemical, fluorescence plate reader, cherry-picked, set 2, selectivity assay for selective ERAP1 modulator project, dose response (AID 743320)
Conditions: recombinant ERAP2, Arg-AMC fluorescence, 1 h; series mostly up to 11 µM

Sequence of Endoplasmic reticulum aminopeptidase 2 (Homo sapiens) (Q6P179 whole entry, looked up): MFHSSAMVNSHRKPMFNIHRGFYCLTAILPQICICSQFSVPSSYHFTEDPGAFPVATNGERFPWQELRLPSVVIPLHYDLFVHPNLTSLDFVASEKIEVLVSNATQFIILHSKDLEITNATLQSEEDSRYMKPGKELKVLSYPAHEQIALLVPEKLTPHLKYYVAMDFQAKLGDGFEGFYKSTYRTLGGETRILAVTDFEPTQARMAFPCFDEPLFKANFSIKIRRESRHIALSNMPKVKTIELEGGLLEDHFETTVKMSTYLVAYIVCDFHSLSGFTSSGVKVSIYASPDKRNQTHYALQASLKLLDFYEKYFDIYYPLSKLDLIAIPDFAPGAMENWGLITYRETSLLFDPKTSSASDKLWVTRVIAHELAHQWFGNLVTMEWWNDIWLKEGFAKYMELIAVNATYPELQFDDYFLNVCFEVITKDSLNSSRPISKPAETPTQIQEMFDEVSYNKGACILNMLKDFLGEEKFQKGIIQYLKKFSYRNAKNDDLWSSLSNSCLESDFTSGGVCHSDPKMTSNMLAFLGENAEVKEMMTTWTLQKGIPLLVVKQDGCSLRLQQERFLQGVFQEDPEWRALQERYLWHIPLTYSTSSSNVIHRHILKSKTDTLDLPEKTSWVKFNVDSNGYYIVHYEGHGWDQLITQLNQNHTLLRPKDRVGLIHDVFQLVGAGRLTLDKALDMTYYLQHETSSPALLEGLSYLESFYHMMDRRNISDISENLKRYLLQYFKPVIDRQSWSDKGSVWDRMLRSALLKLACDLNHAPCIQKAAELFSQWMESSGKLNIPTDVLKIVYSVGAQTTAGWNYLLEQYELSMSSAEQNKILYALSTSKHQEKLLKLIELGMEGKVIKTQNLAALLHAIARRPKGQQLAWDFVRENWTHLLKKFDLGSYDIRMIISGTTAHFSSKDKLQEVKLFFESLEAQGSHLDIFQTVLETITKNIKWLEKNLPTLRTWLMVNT

outcome, inactive:
COc1ccc(CN(C)C[C@@H]2OCCCC[C@H](C)Oc3ccc(NS(=O)(=O)c4cccs4)cc3C(=O)N([C@H](C)CO)C[C@@H]2C)cc1
Cc1ccccc1-c1ccc2c(c1)O[C@@H](CN(C)Cc1ccc(C(=O)O)cc1)[C@@H](C)CN([C@@H](C)CO)S2(=O)=O
Cc1ccc(-c2cc(C(=O)N3CCCC3)c3ccccc3n2)s1
COc1ccc(CN(C)C[C@@H]2OCCCC[C@@H](C)Oc3ccc(NS(=O)(=O)c4cccs4)cc3C(=O)N([C@H](C)CO)C[C@@H]2C)cc1
CCCN(C)C[C@@H]1OCCCC[C@H](C)Oc2ccc(NC(=O)Nc3ccc(F)cc3)cc2C(=O)N([C@H](C)CO)C[C@@H]1C
Cc1noc(C)c1S(=O)(=O)N(C)C[C@@H]1OCCCC[C@@H](C)Oc2ccc(NS(=O)(=O)c3cccs3)cc2C(=O)N([C@@H](C)CO)C[C@@H]1C
C[C@@H]1CCCCO[C@@H](CN(C)C)[C@H](C)CN([C@@H](C)CO)C(=O)c2cc(NC(=O)Nc3ccc(C(F)(F)F)cc3)ccc2O1
Cc1noc(C)c1NC(=O)N(C)C[C@@H]1Oc2c(NC(=O)Nc3ccccc3)cccc2C(=O)N([C@H](C)CO)C[C@@H]1C
COc1ccc(CN(C)C[C@@H]2OCCCC[C@@H](C)Oc3ccc(NS(=O)(=O)c4c(C)noc4C)cc3C(=O)N([C@@H](C)CO)C[C@@H]2C)cc1
C[C@@H]1CCCCO[C@H](CN(C)C)[C@H](C)CN([C@H](C)CO)C(=O)c2cc(NS(=O)(=O)c3ccc(Cl)cc3)ccc2O1
C[C@@H]1CCCCO[C@@H](CN(C)C)[C@@H](C)CN([C@@H](C)CO)C(=O)c2cc(NS(=O)(=O)c3ccc(Cl)cc3)ccc2O1
CNC[C@H]1OCCCC[C@@H](C)Oc2ccc(NS(=O)(=O)c3ccc(C)cc3)cc2C(=O)N([C@@H](C)CO)C[C@H]1C
COc1cccc(S(=O)(=O)N(C)C[C@@H]2Oc3ncccc3C(=O)N([C@H](C)CO)C[C@@H]2C)c1
Cc1ccccc1-c1ccc2c(c1)O[C@@H](CN(C)Cc1ccc(C(=O)O)cc1)[C@@H](C)CN([C@H](C)CO)S2(=O)=O
CC(=O)N1CCN(C(=O)C2(NC(=O)Nc3ccc(C)cc3)CCCCC2)CC1
COc1ccc(CN(C)C[C@@H]2OCCCC[C@@H](C)Oc3ccc(NS(=O)(=O)c4cccs4)cc3C(=O)N([C@@H](C)CO)C[C@H]2C)cc1
C[C@@H]1CCCCO[C@H](CN(C)Cc2ccccc2)[C@H](C)CN([C@H](C)CO)C(=O)c2cc(NS(=O)(=O)c3ccccc3)ccc2O1
COc1ccc(CN(C)C[C@@H]2OCCCC[C@@H](C)Oc3ccc(NS(=O)(=O)c4cccs4)cc3C(=O)N([C@H](C)CO)C[C@H]2C)cc1
Cc1noc(C)c1S(=O)(=O)Nc1ccc2c(c1)C(=O)N([C@H](C)CO)C[C@@H](C)[C@@H](CN(C)CC1CCCCC1)OCCCC[C@@H](C)O2
C[C@H](CO)N1C[C@H](C)[C@H](CN(C)CC2CCCCC2)Oc2c(NC(=O)Nc3ccc4c(c3)OCO4)cccc2C1=O
COc1ccc(CN(C)C[C@H]2OCCCC[C@@H](C)Oc3ccc(NS(=O)(=O)c4cccs4)cc3C(=O)N([C@@H](C)CO)C[C@H]2C)cc1
C[C@@H]1CCCCO[C@H](CN(C)Cc2ccc(C(=O)O)cc2)[C@H](C)CN([C@@H](C)CO)C(=O)c2cc(NC(=O)Nc3ccc(C(F)(F)F)cc3)ccc2O1
COc1ccc(NC(=O)Nc2ccc3c(c2)C(=O)N([C@@H](C)CO)C[C@@H](C)[C@H](CN(C)Cc2ccc(C(=O)O)cc2)OCCCC[C@H](C)O3)cc1
C[C@H]1CN([C@@H](C)CO)C(=O)c2cccc(NC(=O)Nc3ccc(C(F)(F)F)cc3)c2O[C@@H]1CN(C)CC1CC1
COc1ccc(C(=O)O)cc1S(=O)(=O)Nc1cc(C(F)(F)F)ccc1N1CCCCC1
Cc1noc(C)c1S(=O)(=O)Nc1ccc2c(c1)C(=O)N([C@H](C)CO)C[C@H](C)[C@H](CN(C)Cc1ccc3c(c1)OCO3)OCCCC[C@@H](C)O2
CCCN(C)C[C@@H]1OCCCC[C@@H](C)Oc2ccc(NS(=O)(=O)c3cccs3)cc2C(=O)N([C@H](C)CO)C[C@@H]1C
C[C@H]1CN([C@@H](C)CO)C(=O)c2cccc(NC(=O)Nc3ccc(F)cc3)c2O[C@@H]1CN(C)C(=O)Nc1ccc2c(c1)OCO2
C[C@@H]1CCCCO[C@@H](CN(C)CC2CCCCC2)[C@H](C)CN([C@@H](C)CO)C(=O)c2cc(NC(=O)Nc3ccccc3)ccc2O1
